High-throughput results deposited in PubChem BioAssay by National Center for Advancing Translational Sciences (NCATS).
HT1080 IDH1KD tx: HT-1080 IDH1 knockdown cell toxicity (counter line); AID 686971; 360,000 compounds, 2% hits; HT-1080 IDH1 knockdown viability, ATP luminescence, 48 h; Potency, µM (series often up to 46.1 µM), without a hit: at the top dose activity, negative = toxicity, most hits filed as cytotoxic;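 further: 0% = DMSO wells and -100% = cell-free medium wells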
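Knockdown cells (IDH1KD HT-1080) received compounds 2 h after plating at 750 cells/well and were kept 48 h at 37 °C in 5% FBS RPMI. A CellTiter-Glo luminescence read gave % activity for curve fitting.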
DT40 TDP1 CPT: growth inhibition of DT40 Tdp1-/-;hTDP1 cells with camptothecin (screen for TDP1 inhibitors) | Potency, µM (top dose mostly 46.2 µM), inactives show top-dose activity change, negative = growth inhibition, hits mostly inhibitors | chicken DT40 Tdp1-/-;hTDP1 cells + 20 nM CPT, ATP luminescence, 48 h | 420,000 compounds, 12% hits; further: nearly all actives have a fitted effect of over 55% in size
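Chicken DT40 Tdp1-/- cells stably complemented with human TDP1 were seeded at 400 cells/well in medium containing 20 nM camptothecin, exposed to pin-transferred compounds, and grown at 37 °C for at least 48 hr. Viability was read as ATP luminescence.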
HT1080NT lethal: kills 2HG-producing HT-1080-NT fibrosarcoma cells | HT-1080-NT fibrosarcoma viability, CellTiter-Glo ATP luminescence, 48 h | Potency, µM (highest dose often 46.1 µM), for inactives: at the highest dose activity, negative = less viability, actives largely listed as cytotoxic | 360,000 compounds, 1.6% hits;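 further: NT is the 2HG producing partner of a matched IDH1 knockdown line; 0% = DMSO-treated cells and -100% = media-only wells without cells; nearly all actives have a fitted effect of over 55% in size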
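HT-1080-NT fibrosarcoma cells (2HG-overproducing), 750 cells/well in RPMI with 5% FBS, dosed after 2 h and incubated 48 h at 37C. CellTiter-Glo luminescence normalized to DMSO and no-cell wells; concentration-response curves fitted and classed.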
KB-V1 MDR tox: kills drug-selected multidrug resistant KB-V1 cells; KB-V1 MDR cells viability, CellTiter-Glo, 72 h; Potency, µM (titrated, usually from 46.1 µM), hits mostly cytotoxic; 400,000 compounds, 3.4% hits; further: nearly all actives have a fitted effect of over 60% in size
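Potencies derive from concentration-effect curves fitted to normalized luminescence (CellTiter-Glo) of KB-V1 cells treated for 72 h at 37 degrees C in phenol-red-free DMEM containing 10% FBS.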
KB-3-1 cytotox: kills parental KB-3-1 adenocarcinoma cells; KB-3-1 viability, CellTiter-Glo ATP luminescence, 72 h; Potency, µM (highest dose often 46.1 µM), most hits filed as cytotoxic; 400,000 compounds, 1.4% hits; AID 1347075; further: nearly all actives have a fitted effect of over 60% in size
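Screening of KB-3-1 cells (DMEM, 10% FBS, phenol-red free) ran from lowest to highest compound concentration; after 72 h at 37 °C viability was read luminescently and curves fitted.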
TDP1 cell noCPT: qHTS for Inhibitors of human tyrosyl-DNA phosphodiesterase 1 (TDP1): qHTS in cells in absence of CPT. 420,000 compounds, 15% hits. DT40 Tdp1-/- hTDP1 cells, no CPT, ATP luminescence, 48 h. Potency, µM (top dose mostly 46.2 µM), for the others: at the top dose activity change, negative = growth inhibition, hits mostly inhibitors; further: nearly all actives have a fitted effect of over 55% in size
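Growth kinetics read by CellTiter-Glo luminescence after ≥48 hr at 37 °C. Cells: DT40 Tdp1-/- stably carrying human TDP1, 400 per well, compound exposure in the absence of CPT (DMSO vehicle).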
Active calls of the source: *; i = inactive; u = inconclusive; x = no result shown; [ ] = another dose, or the depositor's remark. Compounds with a hit are over-represented: about 19% of the library has one in this group of screens. The call rests on the fitted dose curve; in most records, active means well fitted curve in the direction sought with a large enough effect; inconclusive means small, poorly fitted or top-dose-only effect, or another doubt; inactive means no such curve, though single readings can be large; an effect the other way counts as inactive or inconclusive. Unless noted, on the % scale 0 is the no-effect control and ±100 the full control effect; potency means the concentration at half of the fitted maximal effect.

SMILES | HT1080 IDH1KD tx | DT40 TDP1 CPT | HT1080NT lethal | KB-V1 MDR tox | KB-3-1 cytotox | TDP1 cell noCPT
CCC(=O)Nc1ccc(S(=O)(=O)N2CCc3ccccc32)cc1 | 2.2% | u | -0.4% | i | i | -27.1%
Cc1nn(-c2ccccc2)c(C)c1/C=N/NC(=O)c1cc(-c2cccs2)[nH]n1 | u | 0.82µM* | u | u | 0.517µM* | 0.0082µM*
COc1cc(Nc2nc3c(S(=O)(=O)c4ccc(C)c(C)c4)nnn3c3ccsc23)cc(OC)c1 | x | 9.2µM* | x | x | x | 13µM*
COc1ccc(-c2csc3ncnc(NCCCO)c23)cc1 | u | u | -29.5% | u | i | 8.2µM*
COc1ccc2c(c1)c(=O)c(C(=O)c1ccccc1)cn2CC(=O)Nc1ccc2c(c1)OCO2 | x | u | x | i | i | -3.9%
CCCN(CCC)CCCNC(=O)Cn1ncc2c3ccccc3n(Cc3ccc(F)cc3)c2c1=O | x | 18.4µM* | x | i | i | 20.6µM*
CC(C(=O)c1ccccc1)[n+]1cccc(Cl)c1 (configuration not stated) | x | 2.9% | x | i | i | u
CCOC(=O)c1ccc(NC(=O)c2c(N)n(Cc3ccccc3)c(=O)[nH]c2=O)cc1 | 10.5% | 16.4µM* | 3.1% | i | i | -101.0%
Cc1noc(C)c1C(=O)N1CCC2(CCN(Cc3cc(C(F)(F)F)cc(C(F)(F)F)c3)CC2)CC1 | x | u | x | x | x | 23.1µM*
O=C(c1cc2nc(-c3ccccc3)cc(-c3ccccc3)n2n1)N1CCCC1 | 7.4% | u | -0.6% | i | i | u
CCOC(=O)N1CCN(C(=O)C[C@@H]2C[C@@]3(C(=O)OCC)CCCC=C3N(Cc3ccc(Cl)cc3Cl)C2=O)CC1 | -23.5% | 20.6µM* | -21.7% | u | i | 23.1µM*
c1ccc(CSC2=NNC(c3ccccn3)S2)cc1 (configuration not stated) | u | 0.0058µM* | u | u | u | 0.164µM*
CCOC(=O)CC1(C)c2nc(NC(C)=O)sc2Cc2sc(NC(C)=O)nc21 | 29.5% | -12.5% | 7.3% | i | i | -16.2%
CSc1cccc(N2C(=O)N(Cc3ccc([N+](=O)[O-])cc3)c3ccccc3S2(=O)=O)c1 | x | -8.5% | x | i | i | -21.0%
O=C(NC(=S)Nc1cc(C(F)(F)F)ccc1N1CCOCC1)c1ccco1 | -25.8% | u | -5.1% | i | i | u
Cc1ccccc1CN1C(=O)c2ccccc2Sc2ccc(C(=O)NCCc3ccccc3)cc21 | x | 16.4µM* | x | x | x | 20.6µM*
NC1=NC2OC(CO)C(O)C2O1 (configuration not stated) | -0.2% | 1.3% | -1.9% | i | i | -3.1%
CCOc1ccc(NC(=O)COC(=O)c2ccc3c(c2)C(=O)N(CCc2ccccc2)C3=O)cc1 | 12.5% | u | 17.1% | i | i | u
CCN1CCN(S(=O)(=O)c2ccc(Cl)c(C(=O)N(CC(C)C)C3CCS(=O)(=O)C3)c2)CC1 (configuration not stated) | 2.3% | -28.2% | -9.0% | i | i | -11.2%
Cc1c(C(=O)Nc2cccc(Cl)c2)oc2ccc(S(=O)(=O)N3CCCCCC3)cc12 | x | 23.1µM* | x | i | i | u
COc1ccc(/C=N/Nc2cc(C)nc(NS(=O)(=O)c3ccc(C)cc3)n2)cc1 | u | u | u | i | i | u
CCNC(=O)C1(C)CCCN(Cc2cccc3c(OC)cc(C(=O)OCC)cc23)C1 (configuration not stated) | -0.6% | u | 4.4% | i | i | u
O=C1c2ccc3c4c(ccc(c24)C(=O)N1c1cccc(O)c1)C(=O)N(c1cccc(O)c1)C3=O | u | 4.11µM* | u | i | 16.4µM* | 6.51µM*
CC1CCCN(c2ccc(C(=O)OCC(=O)N3c4ccccc4Sc4ccccc43)cc2[N+](=O)[O-])C1 (configuration not stated) | 5.6% | 18.4µM* | 10.9% | i | i | 23.1µM*
COCc1nn2cc(-c3ccc(C)cc3)nc2s1 | x | -23.6% | x | i | i | u
SMILES | HT1080 IDH1KD tx | DT40 TDP1 CPT | HT1080NT lethal | KB-V1 MDR tox | KB-3-1 cytotox | TDP1 cell noCPT
Cc1ccc(-c2nnc(N3CCC(C)CC3)c3ccccc23)cc1 | -20.1% | 13µM* | -15.5% | u | i | 8.2µM*
COc1ccc(/C=C2\CCC(C3CCCC3)C2=O)c(OC)c1OC (configuration not stated) | 2.4% | u | -5.5% | i | i | 18.4µM*
N=c1c2c(-c3ccccc3)c(-c3ccccc3)n(Cc3ccco3)c2ncn1CCCn1ccnc1 | u | 18.4µM* | u | 16.4µM* | u | 18.4µM*
COc1ccc(S(=O)(=O)N(Cc2cccs2)C2CCCC2)cc1 | -8.9% | 18.4µM* | -10.3% | i | u | 11.6µM*
CCN(c1cccc(C)c1)S(=O)(=O)c1ccc2c3c(cccc13)C(=O)N2 | u | u | -20.1% | u | i | 11.2µM*
CCN1CCN(Cc2c(O)ccc3c(=O)c(Oc4ccccc4Cl)c(C(F)(F)F)oc23)CC1 | x | u | x | i | i | 20.6µM*
O=C(Nc1ccc(C(=O)OCc2cc(=O)n3ccsc3n2)cc1)c1cccc(F)c1 | x | -20.4% | x | u | i | -1.4%
CC(=O)N1N=C(c2ccc3nccnc3c2)CC1c1ccccc1 (configuration not stated) | 0.6% | -16.8% | 5.0% | i | i | -4.8%
COc1ccc(CNc2nc(NCc3ccc(OC)cc3)c3[nH]cnc3n2)cc1 | u | u | u | i | u | 29.1µM*
Cc1ccc(C)c(NC(=O)CSc2ncnc3nc[nH]c23)c1 | 7.1% | -14.8% | 2.0% | i | i | -9.0%
Cn1c(=O)c2c(SCC(=O)N3CCCc4ccccc43)nc(CC(C)(C)C)nc2n(C)c1=O | 3.8% | u | 12.3% | i | i | u
CC1=CC(=O)C2=C(C)C[C@@H]3OC(=O)[C@@H](C)[C@H]3C=C12 | x | 8.7%[9.04 µM] | x | x | x | 7.2%[9.04 µM]
CCOC(=O)c1sc2ncn(CC(=O)Nc3ccc(OC)c(Cl)c3)c(=O)c2c1C | x | 13.5% | x | i | i | -8.9%
CSc1nc(N)n2nccc2n1 | -0.7% | -3.7% | 1.7% | i | i | -2.3%
